Measurements from PubChem BioAssay (Tox21).
Where “and” joins values, the source holds several entries; their conditions need not be identical. Identical values can stand only once. Records with an inconclusive call do not appear. A call without a number means that no potency is given here. Calls of active or inactive are those of the source. The call rests on the fitted dose curve.

Assay: qHTS assay to identify small molecule agonists of the progesterone receptor (PR) signaling pathway - cell viability counter screen (AID 1346799); further: nearly all actives have a fitted effect of over 45% in size
Details: PR-UAS-bla HEK293T viability, CellTiter-Glo luminescence, 16 h; series mostly up to 92.4 µM
Source text: National Center for Advancing Translational Sciences [NCATS]
NIH Chemical Genomics Center [NCGC]
U.S. Environmental Protection Agency [EPA]
National Institutes of Environmental Health Sciences [NIEHS]
National Toxicology Program [NTP]
U.S. Food and Drug Administration [FDA]
Progesterone receptor (PR), a nuclear hormone receptor, plays an important role in development, metabolic homeostasis and reproduction. It is activated by the steroid hormone progesterone. Endocrine disrupting chemicals (EDCs) and their interactions with steroid hormone receptors like PR causes disruption of normal endocrine function. To identify the compounds that stimulate PR signaling, a PR-UAS-bla GripTite cell line i.e. PR-UAS-bla HEK293T (Invitrogen, Carlsbad, CA, USA) containing a beta-lactamase reporter gene under the control of an UAS response element was used to screen Tox21 10K compound library. The cytotoxicity of the Tox21 compound library against the PR-bla cell line was tested in parallel by measuring the cell viability using CellTiter-Glo assay in the same wells.
Tox21 Assay Protocol Summary:
PR-UAS-bla HEK293T cells were dispensed at 3,000 cells/5 uL of assay medium containing 2% charcoal stripped FBS per well into black wall/clear-bottom 1536-well plates using a Multidrop Combi (ThermoFisher Scientific, Waltham, MA) dispenser. After the assay plates were incubated at a 37C and 5% CO2 for 6 hr, 23 nL of compounds dissolved in DMSO, positive controls or DMSO only was transferred to the assay plate by a Pintool station (Kalypsys, San Diego, CA). The plates were incubated at 37C and 5% CO2 for 16 hr. Then 1 uL of LiveBLAzer B/G FRET substrate was added using a Flying Reagent Dispenser (FRD, Aurora Discovery, San Diego, CA), the plates were incubated at room temperature for 2 hours, and fluorescence intensity was measured by an Envision plate reader (PerkinElmer, Shelton, CT). For cell viability readout that measures cytotoxicity, 4 uL/well of CellTiter-Glo reagent was added into the assay plates using a FRD. After 30 min incubation at room temperature, the luminescence intensity in the plates was measured using a ViewLux (PerkinElmer) plate reader.
Potency means the concentration at half of the fitted maximal effect.

Row | Compound | Potency | activity change, negative = cytotoxicity
1 | Clc1ccc2nsnc2c1NC1=NCCN1 | inactive | 
2 | Oc1cccc2cc3cccc(O)c3c(O)c12 | inactive | 
3 | CCCCCCCCn1sc(Cl)c(Cl)c1=O | inactive | 
4 | O=C(O)c1cc(O)c2c(c1)C(=O)c1cccc(O)c1C2=O | inactive | 
5 | Cc1cc(O)c(Cl)c(C)c1Cl | inactive | 
6 | CSc1ccc(C(=O)c2[nH]c(=O)[nH]c2C)cc1 | inactive | 
7 | CC(C)(C)C1CCC(CC2=C(O)c3ccccc3C(=O)C2=O)CC1 (stereo not given) | inactive | 
8 | CCCCCCCC/C=C/CCCCCCCC1=NCCN1CCO | 61.1 µM (active) | 
9 | CCCCCCCC/C=C\CCCCCCCCOCCO | 25.1 µM (active) | 
10 | CNCc1cc(F)ccc1Oc1ccc(Cl)c(Cl)c1 | inactive | 
11 | CC(C)n1nc(-c2cc3cc(O)ccc3[nH]2)c2c(N)ncnc21 | inactive | 
12 | O=C1Cc2cc(CCN3CCN(c4nsc5ccccc45)CC3)c(Cl)cc2N1 | inactive | 
13 | Cc1cccc(N(C)C(=S)Oc2ccc3c(c2)C2CCC3C2)c1 (stereo not given) | inactive | 
14 | O=C(Oc1cccc2cccnc12)c1ccccc1 | 4.73 µM (active) | 
15 | Clc1ccccc1C(c1ccccc1)(c1ccccc1)n1ccnc1 | 7.7 µM (active) | 
16 | CC1=NC(C)OC1C (stereo not given) | inactive | 
17 | Nc1c(Cl)cc(Cl)cc1Cl | inactive | 
18 | O=c1[nH]sc2cc(Cl)ccc12 | inactive | 
19 | CC(C)(C)CC(C)(C)c1ccc(O)c(Cc2ccc(Cl)cc2Cl)c1 | 33.5 µM (active) | 
20 | CC1=C(/C=C/C(C)=C/C=C/C(C)=C/C=O)C(C)(C)CCC1 | 60.8 µM (active) | 

Row | Compound | Potency | activity change, negative = cytotoxicity
21 | Nc1ccc2cc(S(=O)(=O)O)cc(O)c2c1N=Nc1ccccc1C(F)(F)F | inactive | 
22 | CCCCN(CCCC)C(=O)N(CCCC)CCCC | inactive | 
23 | O=C1c2ccccc2Cc2ccccc21 | inactive | 
24 | CCOC(=O)c1nc(C(Cl)(Cl)Cl)n(-c2ccc(Cl)cc2Cl)n1 | 61.1 µM (active) | 
25 | CC(NN)c1ccccc1 (stereo not given) |  | -7.08% [at 19 µM] (inactive)
26 | Cc1cc(O)c(C(C)(C)C)cc1Sc1cc(C(C)(C)C)c(O)cc1C | 27.3 µM (active) | 
27 | CCC(C)(C)C1CCCCC1OC(C)=O (stereo not given) | inactive | 
28 | CCCCCOc1ccccc1/C(=C\SC)n1ccnc1 | 7.5 µM (active) | 
29 | Oc1ccc2c(c1)-c1ccccc1C2 | inactive | 
30 | Cc1onc(-c2c(Cl)cccc2Cl)c1C(=O)N[C@@H]1C(=O)N2[C@@H]1SC(C)(C)[C@@H]2C(=O)O | inactive | 
31 | COc1cc(/C=C/C(=O)O[C@H]2CC[C@]34C[C@]35CC[C@]3(C)[C@@H]([C@H](C)CCC=C(C)C)CC[C@@]3(C)[C@@H]5CC[C@H]4C2(C)C)ccc1O | inactive | 
32 | CCCCCCCCCCCCCC[P+](CCCC)(CCCC)CCCC (tested in a mixture with another compound) | 30.8 µM (active) | 
33 | CS(=O)(=O)CCNCc1ccc(-c2ccc3ncnc(Nc4ccc(OCc5cccc(F)c5)c(Cl)c4)c3c2)o1 | 15 µM (active) | 
34 | Cc1cccc(S(=O)(=O)O)c1C | inactive | 
35 | C=CC(=O)OCC(CO)(COC(=O)C=C)COC(=O)C=C | 27.4 µM (active) and 30.6 µM (active) | 
36 | COC(=O)C1=C(C)NC(C)=C(C(=O)OCCc2ccc(N3CCN(C(c4ccccc4)c4ccccc4)CC3)cc2)C1c1cccc([N+](=O)[O-])c1 (stereo not given) | inactive | 
37 | COC(=O)c1cc(Cl)ccc1OC | inactive | 
38 | CCN(C(=O)c1cc(C)cc(OC[C@H](C)Nc2ccncc2)c1)C(C)C | inactive | 
39 | CN(C)[C@@H]1C(=O)C(C(N)=O)=C(O)[C@@]2(O)C(=O)C3=C(O)c4c(O)cccc4C[C@H]3C[C@@H]12 | inactive | 
40 | CCCCCCCCCCCCCCCC(=O)OC[C@H](O)[C@H]1OC(=O)C(O)=C1O | 27.3 µM (active) | 
